Assay results: paper PMC7862700, “An all-to-all approach to the identification of sequence-specific readers for epigenetic DNA modifications on cytosine”

Experiments:
Experiment in all cases: DAPPL (digital affinity profiling via proximity ligation, sequencing); 10 mM Tris-HCl pH 7.5, 50 mM NaCl, 1 mM DTT, 4% glycerol, room temperature, 30 min; GST-TFs on glutathione beads, 16-mer random dsDNA library, 0.1% formaldehyde crosslink after washing; high values mean tight binding
FEV = molecular target: T1, FEV (Homo sapiens, UniProt Q99581 1-238); details: protein: recombinant; tags: N-terminal GST; dsDNA, one strand shown
T1 sequence: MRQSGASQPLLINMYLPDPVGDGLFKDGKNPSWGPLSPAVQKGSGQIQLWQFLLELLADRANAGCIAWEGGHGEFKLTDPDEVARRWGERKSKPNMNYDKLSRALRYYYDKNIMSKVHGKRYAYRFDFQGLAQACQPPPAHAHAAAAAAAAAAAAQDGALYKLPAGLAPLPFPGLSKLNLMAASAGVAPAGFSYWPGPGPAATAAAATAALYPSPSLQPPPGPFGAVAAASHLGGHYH
Method in brief: (§1)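 GST fusions of human transcription factors were expressed in yeast and captured with glutathione beads. Once given DNA barcodes and pooled alongside a tag-only sample, they were incubated for 30 min at room temperature with 200 nmole of a random double-stranded 16-mer DNA library in Tris/NaCl/DTT/glycerol buffer, then washed, crosslinked (0.1% formaldehyde), proximity-ligated, PCR-amplified and sequenced on an Illumina NextSeq500. The binding signal of each hexamer is its read frequency for a factor divided by its frequency for the tag-only sample.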

ETV5 = ETV5 (Homo sapiens, UniProt P41161 1-510); details: protein: recombinant; tags: N-terminal GST; dsDNA, one strand shown
Sequence of ETV5 (P41161 whole entry): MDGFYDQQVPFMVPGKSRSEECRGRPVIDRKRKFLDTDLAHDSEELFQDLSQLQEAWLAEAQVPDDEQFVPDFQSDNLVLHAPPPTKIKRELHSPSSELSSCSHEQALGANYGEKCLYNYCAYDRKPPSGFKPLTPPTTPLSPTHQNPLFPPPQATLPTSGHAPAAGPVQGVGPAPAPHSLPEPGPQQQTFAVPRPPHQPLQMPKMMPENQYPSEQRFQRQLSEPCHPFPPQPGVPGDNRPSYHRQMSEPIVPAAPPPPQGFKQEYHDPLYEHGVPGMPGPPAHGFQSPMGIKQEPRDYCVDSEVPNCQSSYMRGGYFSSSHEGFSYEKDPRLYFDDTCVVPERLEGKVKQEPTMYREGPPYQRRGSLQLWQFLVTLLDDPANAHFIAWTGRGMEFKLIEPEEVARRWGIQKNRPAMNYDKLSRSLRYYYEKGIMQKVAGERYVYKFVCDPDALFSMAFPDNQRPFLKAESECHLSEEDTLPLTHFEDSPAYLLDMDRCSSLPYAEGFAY
Method in brief: as §1

HSF1 = HSF1 (Homo sapiens, UniProt Q00613 1-529); details: protein: recombinant; tags: N-terminal GST; chain copies: 3; dsDNA, one strand shown
Sequence of HSF1 (Q00613 whole entry): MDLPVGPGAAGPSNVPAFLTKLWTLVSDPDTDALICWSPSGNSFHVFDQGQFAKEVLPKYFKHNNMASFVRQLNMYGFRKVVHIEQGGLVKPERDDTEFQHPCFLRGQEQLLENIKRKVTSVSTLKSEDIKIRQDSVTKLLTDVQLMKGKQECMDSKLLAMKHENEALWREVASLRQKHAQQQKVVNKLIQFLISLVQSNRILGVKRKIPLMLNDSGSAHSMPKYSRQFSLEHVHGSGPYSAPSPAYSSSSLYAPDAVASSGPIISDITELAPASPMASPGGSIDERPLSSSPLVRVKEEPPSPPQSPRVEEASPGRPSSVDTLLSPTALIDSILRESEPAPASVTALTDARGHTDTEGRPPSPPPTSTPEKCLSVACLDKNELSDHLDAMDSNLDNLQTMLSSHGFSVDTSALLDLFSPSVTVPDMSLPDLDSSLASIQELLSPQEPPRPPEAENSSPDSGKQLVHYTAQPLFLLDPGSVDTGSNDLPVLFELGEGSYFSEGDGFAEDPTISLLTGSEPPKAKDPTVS
Method in brief: as §1

SPIC = molecular target: T2, SPIC (Homo sapiens, UniProt Q8N5J4 1-248); details: protein: recombinant; tags: N-terminal GST; dsDNA, one strand shown
T2 sequence: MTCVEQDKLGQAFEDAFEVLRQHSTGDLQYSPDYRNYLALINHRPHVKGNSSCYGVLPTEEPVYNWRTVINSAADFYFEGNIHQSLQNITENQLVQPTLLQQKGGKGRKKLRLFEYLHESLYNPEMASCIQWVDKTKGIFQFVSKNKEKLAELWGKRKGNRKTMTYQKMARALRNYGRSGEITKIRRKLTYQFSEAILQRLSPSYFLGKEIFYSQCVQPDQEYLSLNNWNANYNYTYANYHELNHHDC
Method in brief: as §1

ELF4 = ELF4 (Homo sapiens, UniProt Q99607 1-663); details: protein: recombinant; tags: N-terminal GST; dsDNA, one strand shown
Sequence of ELF4 (Q99607 whole entry): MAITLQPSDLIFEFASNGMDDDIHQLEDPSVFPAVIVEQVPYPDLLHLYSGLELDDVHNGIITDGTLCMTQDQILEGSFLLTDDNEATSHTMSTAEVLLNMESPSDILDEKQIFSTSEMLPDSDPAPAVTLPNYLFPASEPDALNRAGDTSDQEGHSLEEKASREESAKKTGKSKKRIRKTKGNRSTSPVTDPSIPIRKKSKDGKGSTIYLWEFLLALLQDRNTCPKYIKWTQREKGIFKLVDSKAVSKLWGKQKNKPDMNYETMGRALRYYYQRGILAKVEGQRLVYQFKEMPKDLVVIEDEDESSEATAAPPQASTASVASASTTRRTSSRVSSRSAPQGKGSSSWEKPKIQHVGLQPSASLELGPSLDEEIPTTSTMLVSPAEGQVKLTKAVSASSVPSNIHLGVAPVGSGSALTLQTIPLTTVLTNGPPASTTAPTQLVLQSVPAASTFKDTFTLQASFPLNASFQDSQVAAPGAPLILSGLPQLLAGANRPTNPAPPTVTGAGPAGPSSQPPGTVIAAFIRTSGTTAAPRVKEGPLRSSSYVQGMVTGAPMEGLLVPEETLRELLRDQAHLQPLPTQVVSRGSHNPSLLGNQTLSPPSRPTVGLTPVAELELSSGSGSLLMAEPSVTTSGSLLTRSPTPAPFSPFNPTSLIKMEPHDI
Method in brief: as §1

ELK4 = molecular target: T3, ELK4 (Homo sapiens, UniProt P28324-2 1-405); details: protein: recombinant; tags: N-terminal GST; dsDNA, one strand shown
T3 sequence: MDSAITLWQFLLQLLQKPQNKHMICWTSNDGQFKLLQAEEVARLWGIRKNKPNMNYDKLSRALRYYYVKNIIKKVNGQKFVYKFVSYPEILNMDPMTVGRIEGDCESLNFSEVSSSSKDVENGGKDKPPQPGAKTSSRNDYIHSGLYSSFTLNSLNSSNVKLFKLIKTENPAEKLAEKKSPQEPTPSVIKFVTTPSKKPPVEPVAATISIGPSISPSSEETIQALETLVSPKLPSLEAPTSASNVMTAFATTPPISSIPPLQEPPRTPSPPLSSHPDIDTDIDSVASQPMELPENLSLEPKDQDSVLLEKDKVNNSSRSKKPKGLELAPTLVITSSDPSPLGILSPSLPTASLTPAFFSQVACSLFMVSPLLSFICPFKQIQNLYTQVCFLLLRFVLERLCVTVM
Method in brief: as §1

ETV2 = molecular target: T4, ETV2 (Homo sapiens, UniProt O00321 1-342); details: protein: recombinant; tags: N-terminal GST; dsDNA, one strand shown
T4 sequence: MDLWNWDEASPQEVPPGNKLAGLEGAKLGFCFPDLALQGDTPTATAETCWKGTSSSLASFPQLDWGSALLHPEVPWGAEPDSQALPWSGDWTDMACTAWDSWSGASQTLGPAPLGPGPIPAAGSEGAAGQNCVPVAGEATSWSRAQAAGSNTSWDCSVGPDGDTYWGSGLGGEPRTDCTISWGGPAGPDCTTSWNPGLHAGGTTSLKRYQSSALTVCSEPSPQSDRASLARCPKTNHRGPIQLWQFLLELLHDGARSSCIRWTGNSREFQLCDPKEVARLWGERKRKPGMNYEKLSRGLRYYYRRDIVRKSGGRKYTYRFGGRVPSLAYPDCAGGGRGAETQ
Method in brief: as §1

ELF3 = molecular target: T5, ELF3 (Homo sapiens, UniProt P78545 1-371); details: protein: recombinant; tags: N-terminal GST; dsDNA, one strand shown
T5 sequence: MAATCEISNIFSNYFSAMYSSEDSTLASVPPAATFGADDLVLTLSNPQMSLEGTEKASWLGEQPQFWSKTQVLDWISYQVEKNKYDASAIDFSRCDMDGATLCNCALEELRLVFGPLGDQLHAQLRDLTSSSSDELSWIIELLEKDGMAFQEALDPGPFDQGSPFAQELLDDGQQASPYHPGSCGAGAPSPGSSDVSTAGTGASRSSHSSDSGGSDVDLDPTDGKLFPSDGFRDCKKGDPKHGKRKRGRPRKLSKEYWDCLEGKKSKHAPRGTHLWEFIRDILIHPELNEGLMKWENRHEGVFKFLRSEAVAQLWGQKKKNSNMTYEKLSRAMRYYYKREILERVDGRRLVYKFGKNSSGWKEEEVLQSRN
Method in brief: as §1

CRX = CRX (Homo sapiens, UniProt O43186 1-299); details: protein: recombinant; tags: N-terminal GST; dsDNA, one strand shown
Sequence of CRX (O43186 whole entry): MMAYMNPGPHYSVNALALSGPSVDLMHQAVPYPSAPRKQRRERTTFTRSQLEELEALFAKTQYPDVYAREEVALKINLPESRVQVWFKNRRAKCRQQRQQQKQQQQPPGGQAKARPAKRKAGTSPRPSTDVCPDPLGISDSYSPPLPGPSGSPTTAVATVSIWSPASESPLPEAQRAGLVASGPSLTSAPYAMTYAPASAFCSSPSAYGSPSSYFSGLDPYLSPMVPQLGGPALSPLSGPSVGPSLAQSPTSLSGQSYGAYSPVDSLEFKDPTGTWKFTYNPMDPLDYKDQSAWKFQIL
Method in brief: as §1

ETV1 = ETV1 (Homo sapiens, UniProt P50549 1-477); details: protein: recombinant; tags: N-terminal GST; dsDNA, one strand shown
Sequence of ETV1 (P50549 whole entry): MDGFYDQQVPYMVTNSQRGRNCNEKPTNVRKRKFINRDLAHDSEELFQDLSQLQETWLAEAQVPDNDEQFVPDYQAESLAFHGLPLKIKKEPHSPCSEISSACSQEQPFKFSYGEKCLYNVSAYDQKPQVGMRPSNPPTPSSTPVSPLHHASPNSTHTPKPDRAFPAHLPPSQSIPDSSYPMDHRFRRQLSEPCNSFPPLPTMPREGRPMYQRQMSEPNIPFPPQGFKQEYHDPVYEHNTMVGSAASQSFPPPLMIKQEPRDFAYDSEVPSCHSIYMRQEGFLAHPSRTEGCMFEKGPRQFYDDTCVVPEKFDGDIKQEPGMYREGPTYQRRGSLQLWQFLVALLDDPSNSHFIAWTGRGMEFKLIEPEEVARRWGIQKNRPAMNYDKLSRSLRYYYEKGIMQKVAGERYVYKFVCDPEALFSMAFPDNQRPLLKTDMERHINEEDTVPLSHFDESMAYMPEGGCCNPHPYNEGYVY
Method in brief: as §1

ERF = molecular target: T6, ERF (Homo sapiens, UniProt P50548 1-548); details: protein: recombinant; tags: N-terminal GST; dsDNA, one strand shown
T6 sequence: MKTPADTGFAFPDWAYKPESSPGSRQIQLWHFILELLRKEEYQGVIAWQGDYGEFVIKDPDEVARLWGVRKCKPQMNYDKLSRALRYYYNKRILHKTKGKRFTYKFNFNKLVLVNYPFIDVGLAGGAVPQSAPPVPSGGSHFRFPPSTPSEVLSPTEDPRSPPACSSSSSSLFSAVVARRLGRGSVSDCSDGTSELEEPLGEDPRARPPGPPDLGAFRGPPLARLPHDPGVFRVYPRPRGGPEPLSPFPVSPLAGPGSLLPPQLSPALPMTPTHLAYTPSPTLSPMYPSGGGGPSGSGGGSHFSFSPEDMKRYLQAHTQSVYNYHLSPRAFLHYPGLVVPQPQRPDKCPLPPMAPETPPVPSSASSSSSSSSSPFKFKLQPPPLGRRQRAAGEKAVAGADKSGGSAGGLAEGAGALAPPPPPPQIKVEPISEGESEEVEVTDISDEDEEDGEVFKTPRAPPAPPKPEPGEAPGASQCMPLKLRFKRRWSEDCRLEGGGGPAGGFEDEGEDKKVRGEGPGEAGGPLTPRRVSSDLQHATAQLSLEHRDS
Method in brief: as §1

ETV3L = molecular target: T7, ETV3L (Homo sapiens, UniProt Q6ZN32 1-361); details: protein: recombinant; tags: N-terminal GST; dsDNA, one strand shown
T7 sequence: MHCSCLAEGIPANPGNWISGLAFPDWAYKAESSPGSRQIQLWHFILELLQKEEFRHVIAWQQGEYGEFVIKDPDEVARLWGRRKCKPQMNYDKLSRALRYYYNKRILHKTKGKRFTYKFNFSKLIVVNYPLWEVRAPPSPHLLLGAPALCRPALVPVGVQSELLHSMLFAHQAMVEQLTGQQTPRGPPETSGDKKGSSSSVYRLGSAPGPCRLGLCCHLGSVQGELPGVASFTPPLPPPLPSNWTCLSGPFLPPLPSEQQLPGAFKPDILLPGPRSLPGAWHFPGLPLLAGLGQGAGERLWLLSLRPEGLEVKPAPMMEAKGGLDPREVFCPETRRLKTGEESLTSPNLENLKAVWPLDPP
Method in brief: as §1

ETS2 = molecular target: T8, ETS2 (Homo sapiens, UniProt P15036 1-469); details: protein: recombinant; tags: N-terminal GST; dsDNA, one strand shown
T8 sequence: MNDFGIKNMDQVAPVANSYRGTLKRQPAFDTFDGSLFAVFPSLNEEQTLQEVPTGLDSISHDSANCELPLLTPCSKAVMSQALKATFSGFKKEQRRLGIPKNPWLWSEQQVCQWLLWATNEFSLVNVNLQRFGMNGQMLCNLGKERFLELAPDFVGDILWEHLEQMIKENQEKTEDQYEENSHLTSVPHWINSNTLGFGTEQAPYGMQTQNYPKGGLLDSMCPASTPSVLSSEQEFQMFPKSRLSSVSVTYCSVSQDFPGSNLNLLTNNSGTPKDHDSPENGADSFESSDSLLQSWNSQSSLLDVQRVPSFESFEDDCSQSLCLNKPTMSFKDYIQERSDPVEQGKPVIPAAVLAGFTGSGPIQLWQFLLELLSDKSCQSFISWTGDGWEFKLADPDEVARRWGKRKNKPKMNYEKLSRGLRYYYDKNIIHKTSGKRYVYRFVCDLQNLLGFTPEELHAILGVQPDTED
Method in brief: as §1

SPDEF = molecular target: T9, SPDEF (Homo sapiens, UniProt O95238 1-335); details: protein: recombinant; tags: N-terminal GST; dsDNA, one strand shown
T9 sequence: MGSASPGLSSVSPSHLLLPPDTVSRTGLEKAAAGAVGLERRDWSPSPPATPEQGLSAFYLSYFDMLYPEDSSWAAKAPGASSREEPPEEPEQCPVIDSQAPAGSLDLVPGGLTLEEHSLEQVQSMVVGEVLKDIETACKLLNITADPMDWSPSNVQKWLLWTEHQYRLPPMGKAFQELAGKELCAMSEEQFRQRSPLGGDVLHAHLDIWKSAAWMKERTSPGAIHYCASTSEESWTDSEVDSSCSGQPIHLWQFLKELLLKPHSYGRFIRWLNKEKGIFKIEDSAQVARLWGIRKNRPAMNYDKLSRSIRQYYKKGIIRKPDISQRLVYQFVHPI
Method in brief: as §1

ETV7 = molecular target: T10, ETV7 (Homo sapiens, UniProt Q9Y603 1-341); details: protein: recombinant; tags: N-terminal GST; dsDNA, one strand shown
T10 sequence: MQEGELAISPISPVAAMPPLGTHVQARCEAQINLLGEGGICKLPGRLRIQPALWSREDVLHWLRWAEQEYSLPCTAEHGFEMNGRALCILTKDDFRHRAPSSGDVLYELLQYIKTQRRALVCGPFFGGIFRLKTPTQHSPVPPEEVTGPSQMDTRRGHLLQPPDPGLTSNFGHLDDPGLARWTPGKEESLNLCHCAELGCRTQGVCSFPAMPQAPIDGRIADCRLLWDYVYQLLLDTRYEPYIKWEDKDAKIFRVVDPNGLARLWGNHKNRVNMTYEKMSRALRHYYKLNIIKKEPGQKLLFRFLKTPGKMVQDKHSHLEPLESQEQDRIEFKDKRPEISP
Method in brief: as §1

ELF5 = molecular target: T11, ELF5 (Homo sapiens, UniProt Q9UKW6-2 1-255); details: protein: recombinant; tags: N-terminal GST; dsDNA, one strand shown
T11 sequence: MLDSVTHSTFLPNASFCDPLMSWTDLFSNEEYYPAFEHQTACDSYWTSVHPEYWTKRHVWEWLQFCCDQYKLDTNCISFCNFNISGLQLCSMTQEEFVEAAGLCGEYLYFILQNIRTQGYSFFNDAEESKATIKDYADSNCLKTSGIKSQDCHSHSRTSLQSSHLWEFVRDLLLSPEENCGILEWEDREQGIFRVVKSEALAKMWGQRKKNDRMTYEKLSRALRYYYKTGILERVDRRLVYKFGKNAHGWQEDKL
Method in brief: as §1

ETV3 = molecular target: T12, ETV3 (Homo sapiens, UniProt P41162-2 1-143); details: protein: recombinant; tags: N-terminal GST; dsDNA, one strand shown
T12 sequence: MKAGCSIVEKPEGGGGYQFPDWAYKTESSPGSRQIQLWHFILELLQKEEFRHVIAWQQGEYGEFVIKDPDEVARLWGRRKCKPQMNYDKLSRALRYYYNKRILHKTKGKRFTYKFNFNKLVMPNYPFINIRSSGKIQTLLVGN
Method in brief: as §1

ETV6 = ETV6 (Homo sapiens, UniProt P41212 1-452); details: protein: recombinant; tags: N-terminal GST; dsDNA, one strand shown
Sequence of ETV6 (P41212 whole entry): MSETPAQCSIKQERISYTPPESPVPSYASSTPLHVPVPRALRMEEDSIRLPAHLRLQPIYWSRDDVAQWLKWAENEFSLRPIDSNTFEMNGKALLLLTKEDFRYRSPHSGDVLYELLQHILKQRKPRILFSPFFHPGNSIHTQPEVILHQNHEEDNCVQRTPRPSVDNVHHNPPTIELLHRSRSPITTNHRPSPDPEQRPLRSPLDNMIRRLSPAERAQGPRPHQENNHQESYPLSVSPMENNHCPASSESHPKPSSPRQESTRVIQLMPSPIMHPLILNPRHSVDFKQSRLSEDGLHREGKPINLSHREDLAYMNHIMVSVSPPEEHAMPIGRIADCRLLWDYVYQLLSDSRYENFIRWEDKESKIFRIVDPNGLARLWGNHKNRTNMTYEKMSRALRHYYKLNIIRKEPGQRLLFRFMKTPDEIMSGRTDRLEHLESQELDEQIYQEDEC
Method in brief: as §1

For CTCCTC, the binding signal (FEV) was 1.37 fold enrichment (6-mer frequency, TF over GST control), the binding signal (ETV5) was 1.23 fold enrichment (6-mer frequency, TF over GST control) and the binding signal (HSF1) was 1.16 fold enrichment (6-mer frequency, TF over GST control). For the same sequence, the binding signal (SPIC) was 1.3 fold enrichment (6-mer frequency, TF over GST control), the binding signal (ELF4) was 1.47 fold enrichment (6-mer frequency, TF over GST control) and the binding signal (ELK4) was 1.41 fold enrichment (6-mer frequency, TF over GST control). The binding signal (ETV2) was 1.39 fold enrichment (6-mer frequency, TF over GST control), the binding signal (ELF3) was 1.3 fold enrichment (6-mer frequency, TF over GST control) and the binding signal (CRX) was 1.08 fold enrichment (6-mer frequency, TF over GST control). For the same sequence, the binding signal (ETV1) was 1.39 fold enrichment (6-mer frequency, TF over GST control), the binding signal (ERF) was 1.32 fold enrichment (6-mer frequency, TF over GST control) and the binding signal (ETV3L) was 1.61 fold enrichment (6-mer frequency, TF over GST control). For the same sequence, the binding signal (ETS2) was 1.33 fold enrichment (6-mer frequency, TF over GST control), the binding signal (SPDEF) was 1.29 fold enrichment (6-mer frequency, TF over GST control) and the binding signal (ETV7) was 1.29 fold enrichment (6-mer frequency, TF over GST control). The binding signal (ELF5) was 1.32 fold enrichment (6-mer frequency, TF over GST control), the binding signal (ETV3) was 1.22 fold enrichment (6-mer frequency, TF over GST control) and the binding signal (ETV6) was 1.38 fold enrichment (6-mer frequency, TF over GST control).
